Screening data: PubChem, National Center for Advancing Translational Sciences (NCATS)
Methyltransferases: Primary Screen for Target Class Profiling of Small Molecule Inhibitors of Methyltransferases; purified enzyme, MTase-Glo SAH luminescence; active compounds read low; calls only at 40 µM; AID 1745853, 2022; 25,000 tested, 3.9% active; call rule not given here
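Each enzyme was assayed with SAM and its substrate. SAH formation detected by MTase-Glo luminescence; single-point 40 uM screen[…].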
MTase-Glo counter: Counterscreen for Target Class Profiling of Small Molecule Inhibitors of Methyltransferases; shares compounds with Methyltransferases; MTase-Glo coupled enzymes, SAH conversion luminescence, no MTase; Potency, µM (series often up to 57.3 µM), hits mostly inhibitors; 180 tested, 6% active; AID 1745851, 2022; active means well fitted inhibition curve with a large enough effect
Calls only; – = inactive; + = active, no number. The sample as a whole holds a higher share of hits than the screen did.

SMILES | Methyltransferases | others
Cc1cc(C)cc(N2C(=O)c3cc4ccccc4n3CC2(C)C(=O)NCCC(C)C)c1 (stereo not drawn) | –
Cc1cc(C)cc(Nc2nc(C)cc(=O)n2CC(=O)Nc2cccc(C(F)(F)F)c2)c1 | –
CC1(C(=O)NC2CCCCCC2)Cn2c(cc3sccc32)C(=O)N1c1cccc(Cl)c1 (stereo not drawn) | –
Nc1ncnc2c1ncn2[C@@H]1O[C@H](COP(=O)(O)CP(=O)(O)OP(=O)(O)O)[C@@H](O)[C@H]1O | –
CC(C)N1CC(C(=O)NCCc2ccc(Cl)cc2)NC1=O (stereo not drawn) | –
COc1ccc(N2CCN(C(=O)c3cc(NC(C)=O)cc4nc(C)ccc34)CC2)cc1 | + | MTase-Glo counter=–
COc1cccc(OC)c1-c1ccc(C[C@H](NC(=O)c2c(Cl)cccc2Cl)C(=O)O)cc1 | –
Cc1csc(CN(C)C(=O)CC(c2ccccc2)c2ccc3c(c2)OCO3)n1 (stereo not drawn) | –
C[C@@]12C[C@]3(O)O[C@H](O1)[C@]1(COC(=O)c4ccccc4)[C@H]3C[C@@]12O[C@@H]1O[C@H](COC(=O)c2ccccc2)[C@@H](O)[C@H](O)[C@H]1O | –
CCOc1ccc(C(=O)Cn2nc3n(Cc4ccccc4)c(=O)c4ccccc4n3c2=O)cc1 | –
CC1=CC(=O)CC(C)(CO)C1(O)/C=C/C(C)O[C@@H]1O[C@H](CO)[C@@H](O)[C@H](O)[C@H]1O (stereo partly drawn) | –
CCCn1c(=O)sc2cc(NS(=O)(=O)c3ccc4c(c3)n(C)c(=O)n4C)ccc21 | –
CC1CCN(S(=O)(=O)c2cccc3c2C(=O)c2ccccc2C3=O)CC1 | –
COc1ccccc1NS(=O)(=O)c1ccc2c(c1)NC(=O)C(C)C(=O)N2 (stereo not drawn) | –
CCCCn1ccc(N2CCC(c3ccccc3)CC2)c(Cl)c1=O | –
Cc1ccccc1N1C(=O)c2cc3sccc3n2CC1(C)C(=O)NC1CCCCCC1 (stereo not drawn) | –
O=S(=O)(Nc1cccc2ccccc12)c1ccc2[nH]c3c(c2c1)CCCC3 | –
COc1ccc(Cl)cc1S(=O)(=O)Nc1ccc2[nH]c(=O)[nH]c2c1 | –
CC1CCC(NC(=O)C2(C)Cn3c(cc4occc43)C(=O)N2Cc2ccc(F)cc2)CC1 (stereo not drawn) | –
CN(C)CCOCC1(C)COc2ccc(C(=O)Nc3ccc4[nH]ccc4c3)cc2N1 (stereo not drawn) | + | MTase-Glo counter=–
CC(C)OCCCn1c(=O)c2ccccc2n2c(CCC(=O)NCCC3=CCCCC3)nnc12 | –
CC(CNC(=O)CCn1ccc2cc(S(=O)(=O)N3CCCCC3)ccc21)c1ccccc1 (stereo not drawn) | –
Cc1ccc(N2C(=O)c3cc4sccc4n3CC2(C)C(=O)NC2CCCCCC2)cc1C (stereo not drawn) | –
COc1ccc(-c2cc3nc4c(c(=O)n3[nH]2)CN(C(=O)CN(C)S(=O)(=O)c2cnc[nH]2)CC4)cc1 | + | MTase-Glo counter=–
c1ccc(-c2cc3c(cn2)NCCN(CC2CC2)C3)cc1 | + | MTase-Glo counter=–
Cc1cccc(-c2n[nH]n3c2nc(=O)c2ccc(C(=O)NCc4ccccc4)cc23)c1 | –
